This note sets out measurements from paper PMC7862700, “An all-to-all approach to the identification of sequence-specific readers for epigenetic DNA modifications on cytosine”.

Common to all, as to assay: DAPPL (digital affinity profiling via proximity ligation, sequencing); 10 mM Tris-HCl pH 7.5, 50 mM NaCl, 1 mM DTT, 4% glycerol, room temperature, 30 min; GST-TFs on glutathione beads, 16-mer random dsDNA library, 0.1% formaldehyde crosslink after washing; high values mean tight binding
The target in one experiment is T1, FEV (Homo sapiens, UniProt Q99581 1-238).
T1 sequence: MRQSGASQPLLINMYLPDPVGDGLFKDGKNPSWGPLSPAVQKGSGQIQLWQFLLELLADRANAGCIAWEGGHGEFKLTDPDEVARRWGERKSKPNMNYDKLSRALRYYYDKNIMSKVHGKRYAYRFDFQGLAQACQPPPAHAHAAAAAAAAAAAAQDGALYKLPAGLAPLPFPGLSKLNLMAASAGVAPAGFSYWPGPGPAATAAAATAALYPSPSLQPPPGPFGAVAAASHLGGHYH
The following applies: protein: recombinant; tags: N-terminal GST; dsDNA, one strand shown. Summed up:
(§1)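 Human transcription factors were made in yeast as GST fusions, captured on glutathione beads and barcoded with DNA. With a tag-only sample included, the pool was incubated with 200 nmole of a random double-stranded 16-mer DNA library in Tris/NaCl/DTT/glycerol buffer at room temperature for 30 min, then crosslinked with 0.1% formaldehyde after washing, ligated by proximity, amplified and sequenced. For binding signal, each hexamer's read frequency for a factor is divided by its frequency for the tag-only sample.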

The target in another experiment is ETV5 (Homo sapiens, UniProt P41161 1-510). The following applies: protein: recombinant; tags: N-terminal GST; dsDNA, one strand shown. The method in brief: as §1
ETV5, sequence (P41161 whole entry): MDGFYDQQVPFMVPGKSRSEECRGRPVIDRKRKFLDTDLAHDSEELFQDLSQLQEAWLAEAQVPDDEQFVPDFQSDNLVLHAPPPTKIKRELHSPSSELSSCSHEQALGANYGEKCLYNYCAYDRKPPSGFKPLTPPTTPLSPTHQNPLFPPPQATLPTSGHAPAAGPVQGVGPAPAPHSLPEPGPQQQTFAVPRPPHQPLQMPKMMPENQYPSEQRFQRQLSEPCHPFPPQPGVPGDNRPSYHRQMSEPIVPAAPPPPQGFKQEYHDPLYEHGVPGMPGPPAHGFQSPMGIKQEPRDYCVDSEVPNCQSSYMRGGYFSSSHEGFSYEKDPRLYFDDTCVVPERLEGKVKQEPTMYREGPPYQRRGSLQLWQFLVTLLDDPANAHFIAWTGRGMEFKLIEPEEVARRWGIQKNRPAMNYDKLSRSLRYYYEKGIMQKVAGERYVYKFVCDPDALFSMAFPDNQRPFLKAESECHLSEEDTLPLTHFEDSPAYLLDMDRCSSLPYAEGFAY
A further experiment addresses HSF1 (Homo sapiens, UniProt Q00613 1-529). The note with it: protein: recombinant; tags: N-terminal GST; chain copies: 3; dsDNA, one strand shown. Summed up: as §1
Another experiment addresses T2, SPIC (Homo sapiens, UniProt Q8N5J4 1-248).
T2 sequence: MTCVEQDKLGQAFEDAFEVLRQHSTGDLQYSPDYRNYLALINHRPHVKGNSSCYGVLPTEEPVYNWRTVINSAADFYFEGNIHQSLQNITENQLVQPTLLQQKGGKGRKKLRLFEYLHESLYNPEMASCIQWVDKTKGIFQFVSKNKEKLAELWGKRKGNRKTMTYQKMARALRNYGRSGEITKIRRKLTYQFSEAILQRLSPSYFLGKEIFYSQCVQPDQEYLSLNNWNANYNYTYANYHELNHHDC
The note with it: protein: recombinant; tags: N-terminal GST; dsDNA, one strand shown. The method in brief:
as §1

The target of the next experiment is ELF4 (Homo sapiens, UniProt Q99607 1-663). The following applies: protein: recombinant; tags: N-terminal GST; dsDNA, one strand shown. The method in brief:
as §1

A further experiment concerns the target T3, ELK4 (Homo sapiens, UniProt P28324-2 1-405).
T3 sequence: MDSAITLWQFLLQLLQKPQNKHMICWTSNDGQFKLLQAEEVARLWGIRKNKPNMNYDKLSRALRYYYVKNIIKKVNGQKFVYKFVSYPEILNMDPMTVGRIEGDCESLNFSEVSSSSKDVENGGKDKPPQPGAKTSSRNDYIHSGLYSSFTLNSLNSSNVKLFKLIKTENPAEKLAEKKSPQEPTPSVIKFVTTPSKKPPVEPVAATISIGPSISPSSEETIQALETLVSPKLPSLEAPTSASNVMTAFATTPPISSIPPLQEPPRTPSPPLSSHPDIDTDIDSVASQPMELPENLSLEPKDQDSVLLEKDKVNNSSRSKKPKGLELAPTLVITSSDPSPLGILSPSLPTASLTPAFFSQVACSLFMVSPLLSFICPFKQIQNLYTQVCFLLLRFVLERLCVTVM
The note with it: protein: recombinant; tags: N-terminal GST; dsDNA, one strand shown. Summed up:
as §1

The target in another experiment is T4, ETV2 (Homo sapiens, UniProt O00321 1-342).
T4 sequence: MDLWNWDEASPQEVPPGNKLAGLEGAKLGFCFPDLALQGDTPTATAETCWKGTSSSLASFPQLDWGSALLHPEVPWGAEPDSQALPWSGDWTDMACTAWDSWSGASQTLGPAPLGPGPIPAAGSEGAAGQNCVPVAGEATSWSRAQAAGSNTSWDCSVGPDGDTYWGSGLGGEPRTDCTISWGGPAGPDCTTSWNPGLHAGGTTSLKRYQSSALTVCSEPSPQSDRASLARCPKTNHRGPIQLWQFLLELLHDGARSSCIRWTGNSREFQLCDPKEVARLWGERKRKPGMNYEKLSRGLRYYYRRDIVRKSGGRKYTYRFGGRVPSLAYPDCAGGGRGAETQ
The following applies: protein: recombinant; tags: N-terminal GST; dsDNA, one strand shown. Summed up: as §1

The target in another experiment is T5, ELF3 (Homo sapiens, UniProt P78545 1-371).
T5 sequence: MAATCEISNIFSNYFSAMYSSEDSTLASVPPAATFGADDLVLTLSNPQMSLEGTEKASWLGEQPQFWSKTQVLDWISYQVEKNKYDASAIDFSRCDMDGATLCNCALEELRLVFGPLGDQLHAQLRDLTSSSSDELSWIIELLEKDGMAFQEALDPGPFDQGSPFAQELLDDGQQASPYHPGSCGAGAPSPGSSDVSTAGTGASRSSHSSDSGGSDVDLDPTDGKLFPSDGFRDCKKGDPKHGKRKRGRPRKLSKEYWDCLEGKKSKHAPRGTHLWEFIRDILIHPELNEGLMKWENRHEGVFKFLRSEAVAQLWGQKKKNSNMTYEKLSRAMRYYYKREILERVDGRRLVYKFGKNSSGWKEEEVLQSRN
The note with it: protein: recombinant; tags: N-terminal GST; dsDNA, one strand shown. The method in brief: as §1

For another experiment, the target named is CRX (Homo sapiens, UniProt O43186 1-299). The note with it: protein: recombinant; tags: N-terminal GST; dsDNA, one strand shown. The method in brief: as §1
CRX, sequence (O43186 whole entry): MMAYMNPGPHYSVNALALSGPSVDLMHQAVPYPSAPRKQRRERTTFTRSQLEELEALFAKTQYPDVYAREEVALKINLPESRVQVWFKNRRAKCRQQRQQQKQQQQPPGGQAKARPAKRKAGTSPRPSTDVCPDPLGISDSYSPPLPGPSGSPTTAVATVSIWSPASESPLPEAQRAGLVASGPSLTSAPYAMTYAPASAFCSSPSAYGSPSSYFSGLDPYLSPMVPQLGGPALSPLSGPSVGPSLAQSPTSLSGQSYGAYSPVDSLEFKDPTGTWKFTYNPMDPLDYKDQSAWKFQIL
A further experiment addresses ETV1 (Homo sapiens, UniProt P50549 1-477). The note with it: protein: recombinant; tags: N-terminal GST; dsDNA, one strand shown. Summed up:
as §1

Another experiment addresses T6, ERF (Homo sapiens, UniProt P50548 1-548).
T6 sequence: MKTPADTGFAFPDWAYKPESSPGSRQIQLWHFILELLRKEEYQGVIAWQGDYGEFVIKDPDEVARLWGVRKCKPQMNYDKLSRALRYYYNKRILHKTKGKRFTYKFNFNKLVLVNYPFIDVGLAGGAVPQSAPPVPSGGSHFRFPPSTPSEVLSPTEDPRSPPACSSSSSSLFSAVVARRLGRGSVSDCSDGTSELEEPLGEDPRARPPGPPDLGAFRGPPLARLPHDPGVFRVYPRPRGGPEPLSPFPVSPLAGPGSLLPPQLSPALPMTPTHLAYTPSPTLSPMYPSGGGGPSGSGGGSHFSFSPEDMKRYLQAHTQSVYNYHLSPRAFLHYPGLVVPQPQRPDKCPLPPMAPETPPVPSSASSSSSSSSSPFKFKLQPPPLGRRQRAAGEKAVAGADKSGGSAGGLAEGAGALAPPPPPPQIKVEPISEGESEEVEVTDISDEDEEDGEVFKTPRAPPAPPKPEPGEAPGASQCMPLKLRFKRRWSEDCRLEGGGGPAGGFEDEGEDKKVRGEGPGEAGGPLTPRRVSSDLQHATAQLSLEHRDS
The note with it: protein: recombinant; tags: N-terminal GST; dsDNA, one strand shown. The method in brief:
as §1

A further experiment addresses T7, ETV3L (Homo sapiens, UniProt Q6ZN32 1-361).
T7 sequence: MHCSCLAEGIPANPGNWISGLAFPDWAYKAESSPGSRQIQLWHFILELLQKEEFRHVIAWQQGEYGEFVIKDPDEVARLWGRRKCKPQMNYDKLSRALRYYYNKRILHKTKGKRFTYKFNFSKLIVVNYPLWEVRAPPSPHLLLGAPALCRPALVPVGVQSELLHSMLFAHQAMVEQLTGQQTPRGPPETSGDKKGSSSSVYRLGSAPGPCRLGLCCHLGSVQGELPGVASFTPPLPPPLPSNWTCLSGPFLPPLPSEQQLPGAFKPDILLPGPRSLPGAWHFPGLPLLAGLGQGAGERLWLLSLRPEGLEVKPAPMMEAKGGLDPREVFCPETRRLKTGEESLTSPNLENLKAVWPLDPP
The following applies: protein: recombinant; tags: N-terminal GST; dsDNA, one strand shown. The method in brief: as §1

In another experiment the target is T8, ETS2 (Homo sapiens, UniProt P15036 1-469).
T8 sequence: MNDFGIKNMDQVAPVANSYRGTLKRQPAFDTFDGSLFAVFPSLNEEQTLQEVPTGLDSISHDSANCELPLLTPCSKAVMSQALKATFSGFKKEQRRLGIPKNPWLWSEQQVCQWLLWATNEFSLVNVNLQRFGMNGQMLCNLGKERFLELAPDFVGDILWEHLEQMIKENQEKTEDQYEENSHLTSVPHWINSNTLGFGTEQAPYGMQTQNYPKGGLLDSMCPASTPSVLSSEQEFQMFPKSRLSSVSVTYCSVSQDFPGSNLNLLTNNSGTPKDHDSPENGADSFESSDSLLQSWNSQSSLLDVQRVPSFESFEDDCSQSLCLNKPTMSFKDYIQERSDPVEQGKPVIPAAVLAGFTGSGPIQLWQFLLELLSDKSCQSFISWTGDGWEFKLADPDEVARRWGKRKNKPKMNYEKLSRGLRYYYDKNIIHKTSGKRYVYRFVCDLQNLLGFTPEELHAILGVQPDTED
The following applies: protein: recombinant; tags: N-terminal GST; dsDNA, one strand shown. Summed up:
as §1

The next experiment addresses T9, SPDEF (Homo sapiens, UniProt O95238 1-335).
T9 sequence: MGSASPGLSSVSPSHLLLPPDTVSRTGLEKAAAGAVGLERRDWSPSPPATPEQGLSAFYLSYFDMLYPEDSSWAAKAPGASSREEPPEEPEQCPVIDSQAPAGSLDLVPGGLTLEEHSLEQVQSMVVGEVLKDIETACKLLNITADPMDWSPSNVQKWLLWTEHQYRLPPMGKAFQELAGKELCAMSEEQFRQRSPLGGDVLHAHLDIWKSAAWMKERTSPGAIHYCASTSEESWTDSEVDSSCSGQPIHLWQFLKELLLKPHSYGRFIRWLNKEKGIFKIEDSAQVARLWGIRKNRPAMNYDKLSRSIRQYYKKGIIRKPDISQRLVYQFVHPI
The note with it: protein: recombinant; tags: N-terminal GST; dsDNA, one strand shown. The method in brief:
as §1

A further experiment addresses T10, ETV7 (Homo sapiens, UniProt Q9Y603 1-341).
T10 sequence: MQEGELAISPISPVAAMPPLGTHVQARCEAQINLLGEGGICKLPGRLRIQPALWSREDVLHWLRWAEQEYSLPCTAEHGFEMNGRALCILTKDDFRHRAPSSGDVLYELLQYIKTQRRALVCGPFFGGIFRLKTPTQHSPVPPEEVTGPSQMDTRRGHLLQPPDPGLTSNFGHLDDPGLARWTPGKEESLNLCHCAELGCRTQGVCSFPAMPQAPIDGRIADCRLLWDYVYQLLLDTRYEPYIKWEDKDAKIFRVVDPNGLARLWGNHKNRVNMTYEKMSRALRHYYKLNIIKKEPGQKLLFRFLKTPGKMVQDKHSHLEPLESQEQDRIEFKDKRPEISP
The note with it: protein: recombinant; tags: N-terminal GST; dsDNA, one strand shown. The method in brief:
as §1

The target of a further experiment is T11, ELF5 (Homo sapiens, UniProt Q9UKW6-2 1-255).
T11 sequence: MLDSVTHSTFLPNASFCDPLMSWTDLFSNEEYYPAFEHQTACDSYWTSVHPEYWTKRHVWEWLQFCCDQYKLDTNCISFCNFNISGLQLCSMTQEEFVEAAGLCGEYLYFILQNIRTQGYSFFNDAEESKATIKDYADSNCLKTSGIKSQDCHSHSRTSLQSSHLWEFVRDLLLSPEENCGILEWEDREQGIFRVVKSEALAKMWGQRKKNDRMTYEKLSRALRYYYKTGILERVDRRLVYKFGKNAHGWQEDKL
The following applies: protein: recombinant; tags: N-terminal GST; dsDNA, one strand shown. Summed up: as §1

The target of another experiment is T12, ETV3 (Homo sapiens, UniProt P41162-2 1-143).
T12 sequence: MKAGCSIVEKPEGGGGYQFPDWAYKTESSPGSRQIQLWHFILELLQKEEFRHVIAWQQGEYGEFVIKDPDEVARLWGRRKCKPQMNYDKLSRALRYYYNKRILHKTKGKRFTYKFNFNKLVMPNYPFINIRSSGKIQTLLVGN
The following applies: protein: recombinant; tags: N-terminal GST; dsDNA, one strand shown. The method in brief: as §1

The next experiment deals with ETV6 (Homo sapiens, UniProt P41212 1-452). The note with it: protein: recombinant; tags: N-terminal GST; dsDNA, one strand shown. The method in brief:
as §1

ETV1, sequence (P50549 whole entry): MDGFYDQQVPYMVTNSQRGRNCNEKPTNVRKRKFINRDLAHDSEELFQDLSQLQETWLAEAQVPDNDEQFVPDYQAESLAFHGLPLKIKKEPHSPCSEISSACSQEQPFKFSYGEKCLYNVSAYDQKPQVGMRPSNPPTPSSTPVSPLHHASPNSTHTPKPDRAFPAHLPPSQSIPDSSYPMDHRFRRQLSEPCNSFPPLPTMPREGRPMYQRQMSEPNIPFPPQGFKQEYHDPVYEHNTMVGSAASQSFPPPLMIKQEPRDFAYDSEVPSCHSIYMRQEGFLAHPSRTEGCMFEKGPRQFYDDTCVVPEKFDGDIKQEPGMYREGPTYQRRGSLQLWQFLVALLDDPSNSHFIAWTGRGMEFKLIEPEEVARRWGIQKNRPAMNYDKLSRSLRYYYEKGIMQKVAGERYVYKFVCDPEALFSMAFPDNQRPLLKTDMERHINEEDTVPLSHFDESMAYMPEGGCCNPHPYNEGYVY
ELF4, sequence (Q99607 whole entry): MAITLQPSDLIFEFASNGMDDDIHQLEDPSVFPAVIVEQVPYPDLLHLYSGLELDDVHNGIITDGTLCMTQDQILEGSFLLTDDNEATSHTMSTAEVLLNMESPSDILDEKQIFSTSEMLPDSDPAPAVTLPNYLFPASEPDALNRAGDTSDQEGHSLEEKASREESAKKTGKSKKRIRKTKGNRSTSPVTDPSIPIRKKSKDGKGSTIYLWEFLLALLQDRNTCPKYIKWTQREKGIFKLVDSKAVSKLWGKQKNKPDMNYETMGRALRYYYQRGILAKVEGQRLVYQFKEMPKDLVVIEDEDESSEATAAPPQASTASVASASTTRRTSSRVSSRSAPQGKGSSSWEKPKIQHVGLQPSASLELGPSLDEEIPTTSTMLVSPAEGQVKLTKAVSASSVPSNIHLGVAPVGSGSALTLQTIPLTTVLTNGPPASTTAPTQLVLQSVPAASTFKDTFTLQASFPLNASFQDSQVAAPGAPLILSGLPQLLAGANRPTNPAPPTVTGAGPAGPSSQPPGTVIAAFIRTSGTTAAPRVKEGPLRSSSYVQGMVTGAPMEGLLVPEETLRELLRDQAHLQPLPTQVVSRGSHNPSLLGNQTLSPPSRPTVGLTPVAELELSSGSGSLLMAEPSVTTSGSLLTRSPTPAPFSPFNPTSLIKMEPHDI
HSF1, sequence (Q00613 whole entry): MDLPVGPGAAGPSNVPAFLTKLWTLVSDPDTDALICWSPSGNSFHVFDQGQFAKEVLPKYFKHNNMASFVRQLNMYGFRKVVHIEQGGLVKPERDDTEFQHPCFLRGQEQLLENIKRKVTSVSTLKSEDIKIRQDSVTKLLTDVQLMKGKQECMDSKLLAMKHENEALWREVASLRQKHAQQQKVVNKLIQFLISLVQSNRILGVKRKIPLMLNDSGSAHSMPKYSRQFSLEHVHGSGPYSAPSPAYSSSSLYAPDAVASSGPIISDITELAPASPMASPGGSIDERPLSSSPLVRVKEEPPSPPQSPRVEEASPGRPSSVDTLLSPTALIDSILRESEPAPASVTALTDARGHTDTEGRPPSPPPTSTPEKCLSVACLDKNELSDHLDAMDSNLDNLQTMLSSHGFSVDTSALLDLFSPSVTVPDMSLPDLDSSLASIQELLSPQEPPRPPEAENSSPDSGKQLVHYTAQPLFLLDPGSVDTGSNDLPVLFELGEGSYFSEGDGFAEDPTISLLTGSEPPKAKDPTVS
ETV6, sequence (P41212 whole entry): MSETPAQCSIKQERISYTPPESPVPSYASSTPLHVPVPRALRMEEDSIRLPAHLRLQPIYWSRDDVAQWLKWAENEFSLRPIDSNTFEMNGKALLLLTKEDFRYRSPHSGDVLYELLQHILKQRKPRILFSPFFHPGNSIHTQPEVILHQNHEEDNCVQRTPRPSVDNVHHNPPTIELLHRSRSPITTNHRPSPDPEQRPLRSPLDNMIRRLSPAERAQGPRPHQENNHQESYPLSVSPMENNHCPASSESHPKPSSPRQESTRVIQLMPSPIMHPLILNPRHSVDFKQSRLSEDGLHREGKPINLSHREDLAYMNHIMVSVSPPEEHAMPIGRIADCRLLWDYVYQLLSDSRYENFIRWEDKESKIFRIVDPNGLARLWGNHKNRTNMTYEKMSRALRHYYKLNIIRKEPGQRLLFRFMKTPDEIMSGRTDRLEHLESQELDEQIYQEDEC

With ATTACA, the binding signal with FEV is 1.06 fold enrichment (6-mer frequency, TF over GST control); in the experiment with ETV5, 1.07 fold enrichment (6-mer frequency, TF over GST control); with HSF1, 1.4 fold enrichment (6-mer frequency, TF over GST control); with SPIC, 1.15 fold enrichment (6-mer frequency, TF over GST control); with ELF4 it was 1.16 fold enrichment (6-mer frequency, TF over GST control); in the experiment with ELK4 it was 1.2 fold enrichment (6-mer frequency, TF over GST control). Besides, the binding signal with ETV2 is 1.14 fold enrichment (6-mer frequency, TF over GST control); with ELF3, 1.16 fold enrichment (6-mer frequency, TF over GST control); with CRX, 1.86 fold enrichment (6-mer frequency, TF over GST control); in the experiment with ETV1, 1.17 fold enrichment (6-mer frequency, TF over GST control); with ERF, 1.16 fold enrichment (6-mer frequency, TF over GST control); with ETV3L, 1.1 fold enrichment (6-mer frequency, TF over GST control). In addition, the binding signal in the experiment with ETS2 is 1.11 fold enrichment (6-mer frequency, TF over GST control); with SPDEF it was 1.18 fold enrichment (6-mer frequency, TF over GST control); in the experiment with ETV7, 1.08 fold enrichment (6-mer frequency, TF over GST control); with ELF5 it was 1.08 fold enrichment (6-mer frequency, TF over GST control); with ETV3, 1.04 fold enrichment (6-mer frequency, TF over GST control); in the experiment with ETV6, 1.15 fold enrichment (6-mer frequency, TF over GST control).
